Compound activity: PubChem, National Center for Advancing Translational Sciences (NCATS)
Only some compounds are listed: those with a hit (about 12% of all), similar ones and a draw of the others.
Shiga inhibitor – inhibitors of Shiga toxin in Vero cells. Vero cells, Shiga toxin protein synthesis inhibition reporter. inhibition, % at 38.7 µM. hit rate 9.2% among 290,000; in the data active = inhibition mostly above about 28%, no sharp cut-off; inactive = mostly below about 43%
FMDV inh – foot and mouth disease virus antiviral activity; FMDV antiviral cell-based qHTS; Potency, µM (highest dose often 57.9 µM), usual class: inhibitors; hit rate 1.2% among 410,000; AID 1159524; calls by dose curve; tested in HEK293T cells; note: read-out not given here; nearly all actives have a fitted effect of over 45% in size
Sm TGR block – S. mansoni TGR enzyme inhibition. hit rate 3% among 360,000. Potency, µM (top dose mostly 114 µM), most hits filed as inhibitors. purified TGR, DTNB reduction, TNB absorbance 405 nm. Q962Y6; active = well fitted inhibition curve with a large enough effect; inconclusive = small, poorly fitted or top-dose-only effect; inactive = no such curve, though single readings can be large or run the other way; note: nearly all actives have a fitted effect of over 60% in size
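TGR 20 nM + NADPH 100 uM (dispensed conc.), cpd preinc 15 min RT; start with NADPH (500 uM addition) then DTNB (15 mM addition). Kinetic TNB absorbance, 405 nm filter. Four-parameter Hill fit across titration.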
Cycloheximide cs – affects cycloheximide protein synthesis inhibition readout, counter-screen | hit rate 12% among 300,000 | cell reporter, cycloheximide protein synthesis inhibition counterscreen | max response, % | AID 2314; in the data active = max response mostly above about 13%, no sharp cut-off; inactive = mostly below about 14%; note: read at 38.3 µM for the half of the compounds with a filed dose
Large screens that a line does not name were inactive.

O=C(C1=C[C@@H](C2CC2)C[C@@H](OCCCCO)O1)N1CCN(Cc2ccc3c(c2)OCO3)CC1	none
O=C(Nc1ccc(O)cc1)c1ccc(C(=O)c2ccccc2)o1	Shiga inhibitor 54.5
CCOC(=O)c1ccc(NCCOC)c([N+](=O)[O-])c1	Shiga inhibitor 88.0, Cycloheximide cs 40.0
CC(=O)c1c(C)[nH]c(C(=O)CSc2nnc(C)s2)c1C	Shiga inhibitor 92, Cycloheximide cs 44
CCC1CCCCN1C(=O)c1ccc2c(c1)N(Cc1cccc(Cl)c1)C(=O)c1ccccc1S2(=O)=O (stereo not drawn)	none (no result: Shiga inhibitor, Cycloheximide cs)
COc1ccc(-n2c(C)cc(/C=N/Nc3nnc(C)n3N)c2C)cc1	Sm TGR block inconclusive, Cycloheximide cs 19
Cc1ccc(S(=O)(=O)c2c(C)nn(C(C)(C)C)c2OC(=O)c2ccco2)cc1	FMDV inh 12.6µM
Cn1c(-n2cccc2)c(-c2c(-c3ccccc3)[nH]c3c2c(=O)n(C)c(=O)n3C)c(=O)n(C)c1=O	none (no result: Shiga inhibitor, Cycloheximide cs)
COCCCNC(=O)c1ccc(Cn2c(=O)c3ccccc3n(CC(=O)Nc3c(C)cccc3C)c2=O)cc1	none (no result: Shiga inhibitor, Cycloheximide cs)
Cc1cccc(CNC(=O)c2cnn(-c3nccc(-c4cccs4)n3)c2C2CC2)n1	none (no result: Shiga inhibitor, Sm TGR block, Cycloheximide cs)
Cc1cc(NC(=S)Nc2cccnc2)ccc1Br	Sm TGR block 18µM
COCCNC(=O)c1ccc(NS(=O)(=O)c2ccc3[nH]c(=O)[nH]c3c2)cc1	none
O=C(CSc1nnc(-c2ccc(F)cc2)o1)N1CCCc2ccccc21	none (no result: Shiga inhibitor, Cycloheximide cs)
COc1cccc(NC(=O)CSCC(=O)Nc2ccccc2)c1	none
Nc1cccc(-c2nc3ccc(N)cc3s2)c1	FMDV inh inconclusive, Cycloheximide cs 21
Cc1cc(Cl)ccc1Oc1nccc(N(C)C)c1C#N	Cycloheximide cs 13.9 (no result: FMDV inh)
COc1ccccc1NC(=S)NCc1ccco1	Sm TGR block 35µM
O=C(Nc1ncccc1O)c1ccc(OCC2CCCO2)cc1 (stereo not drawn)	Shiga inhibitor 52, Cycloheximide cs 35
N#C/C(=N\Nc1ccc(Cl)cc1)C(=O)c1ccccc1	FMDV inh inconclusive
Cc1ccc(N(CC(=O)NCc2ccco2)S(=O)(=O)c2ccccc2)cc1	Sm TGR block 25µM, Cycloheximide cs 27
CC1=C(C#N)C(=O)NC(=O)/C1=C\c1ccc(-c2ccc(C)cc2[N+](=O)[O-])o1	Sm TGR block 8.9µM
COc1ccc(N2CS(=O)(=O)/C(=C/N(C)C)C2=O)cc1	Shiga inhibitor 75, Cycloheximide cs 39
CCOC(=O)c1c(C)[nH]c(C(=O)OCCOc2ccc(Cl)cc2)c1C	none
CC(C)N=c1scc(-c2ccco2)n1/N=C/c1ccc(O)c(O)c1	Cycloheximide cs 43
COc1ccc(Nc2cc(NCCCO)c([N+](=O)[O-])c3nonc23)cc1	none
COc1ccc(-c2cc(C(=O)Nc3cc(C)nn3-c3ccccc3)no2)cc1	Shiga inhibitor 72, Cycloheximide cs 40
C=CCn1c(CC(=O)OC)csc1=Nc1ccc(C(C)=O)cc1	Shiga inhibitor 63, Cycloheximide cs 33
CCc1ccc(CNCc2c(C(=O)O)n(Cc3ccc(C)cc3)c3cc(C)ccc23)cc1	none (no result: Shiga inhibitor, Cycloheximide cs)
CCOC(=O)N1CCN(C(=O)c2ccc(CS(=O)Cc3ccc(C)cc3)o2)CC1 (stereo not drawn)	Sm TGR block 40µM
N#CC1=C(N)Oc2n[nH]c(-c3ccc(F)cc3)c2C1c1cccnc1 (stereo not drawn)	none
Cc1ccc2nc(CCc3ccc(N)cc3)[nH]c2c1	Cycloheximide cs 50 (no result: Shiga inhibitor)
COc1cccc(C(=O)Nc2ccccc2-c2nnc(-c3cccc(OC)c3)o2)c1	none (no result: Shiga inhibitor, Cycloheximide cs)
Cc1cccc(N2CCN(C(=O)c3nn(C)c4c3CSc3ccccc3-4)CC2C)c1 (stereo not drawn)	none (no result: Shiga inhibitor, Cycloheximide cs)
CCNC(=O)c1cc(NC(=O)COC)cc2nc(-c3ccncc3)n(C)c12	none (no result: Shiga inhibitor, Sm TGR block, Cycloheximide cs)
CCOC(=O)c1c(-c2ccccc2)csc1NC(=O)CSc1nc(C)cc(C)n1	FMDV inh inconclusive
Fc1ccc(C(NCCc2ccccc2)c2nnc(-c3ccccc3Cl)o2)cc1 (stereo not drawn)	none (no result: Shiga inhibitor, Cycloheximide cs)
COC(C/C=C\[C@H](O)COCc1ccccc1)OC	none (no result: Shiga inhibitor, Sm TGR block, Cycloheximide cs)
CC(=O)c1cccc(NC(=O)c2cc(-c3ccc(C)cc3)on2)c1	Shiga inhibitor active, Cycloheximide cs 30 (no result: FMDV inh)
COc1ccc([N+](=O)[O-])cc1NC(=S)Nc1ccccc1	Sm TGR block 28.2µM
COc1ccc(CCNC(=O)c2ccc3nc[nH]c3c2)cc1	none
Cn1c(=O)cc(OCCCC(=O)NCc2ccccn2)c2ccccc21	none
Cc1cc(CN2CCC(N3CCC(C(=O)NC4CC4)CC3)CC2)cc(C)c1O	Sm TGR block 45µM
Cc1cc(C)cc(-n2c(SCC(=O)Nc3ccccc3)nc3c(oc4ccccc43)c2=O)c1	none (no result: Shiga inhibitor, Cycloheximide cs)
Cc1[nH]c2ccccc2c1-c1nc2ccccc2[nH]c1=O	Shiga inhibitor 64.2
COc1ccc(NC(=O)c2oc3ccccc3c2NC(=O)c2cc(=O)c3c(C)cc(C)cc3o2)cc1	none (no result: Shiga inhibitor, Cycloheximide cs)
CCOC(=O)c1c(-c2ccccc2)oc2ccc(NS(=O)(=O)c3cc(C)c(C)cc3C)cc12	none (no result: Shiga inhibitor, Cycloheximide cs)
O=C(NC(=S)Nc1ccc2nc[nH]c2c1)c1ccccc1	Shiga inhibitor 50, Cycloheximide cs 22
COC(=O)c1ccc(CSc2nnc(-c3c[nH]c4ccccc34)n2C)o1	none
COc1cccc(C=Nc2ccc3c(c2)OCCO3)c1O	Shiga inhibitor 107, Cycloheximide cs 75
O=C(N/N=C/c1ccc(-n2ccnc2)cc1)c1cccs1	Shiga inhibitor 85, Cycloheximide cs 45
Cc1c(OCC(=O)NCC(O)c2ccccc2)ccc2c3c(c(=O)oc12)CCCC3 (stereo not drawn)	FMDV inh inconclusive
CCOc1ccc(N/C=C/C(=O)c2ccc(OC)cc2)cc1	Shiga inhibitor 132, Cycloheximide cs 20
CC1CC1c1ccc(/C=C(\C#N)C(=O)Nc2ccccc2Cl)o1 (stereo not drawn)	Shiga inhibitor 30, Cycloheximide cs 52
COc1ccc(C)cc1NC(=O)N1CCN(c2cc(-c3noc(C)n3)ccc2C)CC1	none (no result: Shiga inhibitor, Cycloheximide cs)
Cc1cc(Cl)c2oc(C(=O)NCCC3CCCCO3)c(C)c2c1 (stereo not drawn)	Shiga inhibitor 86.8
CC(=O)NCCNc1cc(-c2ccccc2C)ncn1	none (no result: Shiga inhibitor, Sm TGR block, Cycloheximide cs)
COc1ccc(C2OC3=C(Nc4cc(C)c(C)cc4N3)C2=O)cc1 (stereo not drawn)	Shiga inhibitor 77, Cycloheximide cs 30
S=C(NCc1ccco1)Nc1ccc(Cl)cc1Cl	Shiga inhibitor active, Sm TGR block inconclusive, Cycloheximide cs 22
Cc1nccn1CC(=O)N/N=C/c1ccccc1O	none
COc1ccc(NC(=O)c2cccc3c(=O)c4c([nH]c23)CCCC4)cc1	none (no result: Shiga inhibitor, Cycloheximide cs)
CSc1nc(N)nc(SCC(=O)c2ccccc2)c1C#N	FMDV inh inconclusive, Sm TGR block inconclusive, Cycloheximide cs 19
CCOC(=O)c1ccc(OCCOc2ccccc2C)cc1	Cycloheximide cs 34 (no result: Shiga inhibitor)
CCOC(=O)c1c(C)[nH]c(C(=O)OCC(=O)c2ccccc2)c1C	none (no result: Shiga inhibitor, Cycloheximide cs)
CC1(C)CC(=O)C(C(c2ccc(Br)cc2)C2C(=O)CC(C)(C)CC2=O)C(=O)C1	Sm TGR block 18µM
CC(C)(C)c1ccc(OCC(=O)N2CCCCCC2)c(Br)c1	Shiga inhibitor 120, Cycloheximide cs 43 (no result: Sm TGR block)
COc1cccc(CNC(=O)C2CCCCN2S(=O)(=O)c2ccc(F)cc2)c1 (stereo not drawn)	none (no result: Shiga inhibitor, Cycloheximide cs)
